Unmarked numbers belong to inactive results. No rule for the calls is given here. Non-standard residues stand in square brackets, D forms with d. Residues, ends and D or L forms follow the SMILES beside them. Groups on a side chain read outwards from the residue. *: point of attachment. X2 = CCC(C)C(N)C1=NC(C(=O)*)CS1; Orn = NCCC[CH](N)C(=O)O
Tested on: Aerobactin synthetase IucA (Klebsiella pneumoniae hvKP1)
Experiment: Biochemical IucA enzyme inhibition primary screen of the Spectrum library (AID 1346200);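 also: 100% = wells without compound and 0% = wells lacking enzyme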
Conditions: malachite green pyrophosphate, A620, at 8 µM, stronger effect = lower value

| SMILES | activity remaining |
| --- | --- |
| CCN(CC)CCNC(=O)c1cc(Br)c(N)cc1OC | 109% |
| O=c1c(O)cccc2cc(O)c(O)c(O)c12 | 107% |
| NC(=O)c1ccc[n+]([C@@H]2O[C@H](COP(=O)([O-])OP(=O)(O)OC[C@H]3O[C@@H](n4cnc5c(N)ncnc54)[C@H](O)[C@@H]3O)[C@@H](O)[C@H]2O)c1 | 108% |
| Oc1cc2c(cc1O)C(c1ccccc1)CNCC2 (configuration not stated) | 88.1% |
| COC(=O)C[C@@H]1C2(C)C(=O)[C@@H](CC3=C4CC(O)O[C@@H](c5ccoc5)[C@]4(C)CCC32)[C@H](O)C1(C)C (some centres not stated) | 128% |
| CN(C)C(=N)N=C(N)N | 120% |
| CC(=O)NCCCCCC(=O)O | 124% |
| CCC(=O)c1c(O)cc(O)cc1O | 116% |
| O=c1cc[nH]c(=S)[nH]1 | 97.7% |
| FC(F)(F)C(Cl)Br (configuration not stated) | 106% |
| O=c1oc2ccccc2cc1O | 110% |
| CC(CCC(=O)O)[C@H]1CCC2C3C[C@H](O)[C@@H]4C[C@H](O)CC[C@]4(C)C3CC[C@@]21C (some centres not stated) | 104% |
| O=C(O)c1ccccc1Nc1cccc(C(F)(F)F)c1 | 116% |
| C/C=C/CC(C)C(O)C1C(=O)NC(CC)C(=O)N(C)CC(=O)N(C)C(CC(C)C)C(=O)NC(C(C)C)C(=O)N(C)C(CC(C)C)C(=O)NC(C)C(=O)NC(C)C(=O)N(C)C(CC(C)C)C(=O)N(C)C(CC(C)C)C(=O)N(C)C(C(C)C)C(=O)N1C (configuration not stated) | 113% |
| OC[C@H]1O[C@@H](Oc2ccc(O)cc2)[C@H](O)[C@@H](O)[C@@H]1O | 115% |
| O=c1[nH]c(=O)n(C2C[C@H](O)[C@@H](CO)O2)cc1C(F)(F)F (some centres not stated) | 108% |

| SMILES | activity remaining |
| --- | --- |
| CO/N=C1\CN(c2nc3c(cc2F)c(=O)c(C(=O)O)cn3C2CC2)CC1CN (configuration not stated) | 106% |
| CCC(C)C(N)C1=NC(C(=O)NC(CC(C)C)C(=O)NC(CCC(=O)O)C(=O)NC(C(=O)NCCCCC2NC(=O)C(CC(N)=O)NC(=O)C(CC(=O)O)NC(=O)C(Cc3cnc[nH]3)NC(=O)C(Cc3ccccc3)NC(=O)C(C(C)CC)NC(=O)C(CCCN)NC2=O)C(C)CC)CS1 (stereo not drawn) (cyclo(DNK([Ile-Glu-Leu-X2])[Orn]IFH); configuration not given here) | 123% |
| O=C1CN(/N=C/c2ccc([N+](=O)[O-])o2)C(=O)N1 | 78.3% |
| C[C@H]1O[C@H](O[C@H]2[C@H](O)[C@@H](O)[C@@H](O[C@H]3[C@H](O)[C@@H](O)C(O)O[C@@H]3CO)O[C@@H]2CO)[C@H](O)[C@@H](O)[C@@H]1N[C@H]1C=C(CO)[C@@H](O)[C@H](O)[C@H]1O (some centres not stated) | 107% |
| CN(C)CCOc1ccc(/C(=C(/CCCl)c2ccccc2)c2ccccc2)cc1 | 112% |
| COc1ccc(-c2cc(C(F)F)nn2-c2ccc(S(N)(=O)=O)cc2)cc1F | 123% |
| CO[C@H]1C[C@H](O[C@H]2[C@H](C)[C@@H](OC3O[C@H](C)C[C@H](N(C)C)[C@H]3O)[C@@H](C)C[C@]3(CO3)C(=O)[C@H](C)[C@@H](O)[C@@H](C)[C@@H](C)OC(=O)[C@@H]2C)O[C@@H](C)[C@@H]1O (some centres not stated) | 107% |
| CC12CCC3c4ccc(OCc5ccccc5)cc4CCC3C1C[C@@H](O)[C@@H]2O (some centres not stated) | 119% |
| O=C(/C=C/C(=O)Oc1ccccc1C(=O)O)Oc1ccccc1C(=O)O | 92% |
| CC(=O)OCC(=O)[C@@]12OC(C)(C)O[C@@H]1CC1C3C[C@H](F)C4=CC(=O)C=C[C@]4(C)[C@@]3(F)[C@@H](O)C[C@@]12C (some centres not stated) | 100% |
| CC1Cc2ccccc2N1NC(=O)c1ccc(Cl)c(S(N)(=O)=O)c1 (configuration not stated) | 101% |
| COc1ccc2c3c1O[C@H]1C[C@@H](O)C=C[C@@]31CCN(C)C2 | 103% |
| COc1ccc(-c2cc(=O)c3c(OC)c(OC)c(OC)c(OC)c3o2)cc1 | 121% |
| COc1cc(CNC(=O)CCCC/C=C/C(C)C)ccc1O | 109% |
| COc1ccc([C@H]2COc3c(ccc(O)c3OC)C2)c(OC)c1O | 89.5% |
| CCC(C)C(=O)O[C@@H]1C[C@@]2(C)[C@H](c3ccoc3)OC(=O)CC23OC2(C)OC34[C@H](OC(=O)C(C)C)[C@@]3(O)[C@@H](OC(=O)C5(C)OC5C)[C@@]5(C)C[C@]3(O)[C@@](C)([C@H]5CC(=O)OC)C14O2 (some centres not stated) | 112% |

Source: PubChem BioAssay
